The nature of experiment [1]: optical density shifts of acrAB sulA E. coli – strain DRC41, OD650, 48 h, E. coli filamentation inducer project, primary screen (AID 1152).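 Also: E. coli MC1000 strain DRC41 lacking acrAB efflux pump and sulA.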 The note with it: higher = more signal, called active from +8 up or from −8 down.
A short description of experiment [2]: probe aLefty1 binding on compound microarray – biochemical, small-molecule microarray, 635/667 nm fluorescence, primary screen (AID 1153).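 Also: score merges spot fluorescence with signal-to-noise ratio from the scanned slide images.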 As to conditions: higher = more signal.
The nature of experiment [3]: plasmodial surface anion channel blockers, osmotic lysis – cell-based, P. falciparum Indochina, OD700, 1 h, primary screen (AID 1154). The note with it: P. falciparum Indochina infected RBC osmotic lysis, higher = more signal, called active from +8 up or from −8 down.
Experiment [4] is described as follows: plasmodial surface anion channel blockers, osmotic lysis – cell-based, P. falciparum Indochina, OD700, 2 h, primary screen (AID 1155).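 Also: lysis reports solute entry through the parasite surface anion channel PSAC.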 As to conditions: P. falciparum Indochina infected erythrocytes, higher = more signal, called active from +8 up or from −8 down.
The nature of experiment [5]: changes in parasitized red cell lysis, either direction – P. falciparum Indochina, OD700, 3 h, PSAC antagonist project, primary screen (AID 1156). As to conditions: P. falciparum-infected erythrocytes, osmotic lysis, higher = more signal, called active from +8 up or from −8 down.
Experiment [6] is described as follows: plasmodial surface anion channel blockers, osmotic lysis – cell-based, P. falciparum Indochina, OD700, 18 h, primary screen (AID 1157). As to conditions: P. falciparum Indochina infected erythrocytes, osmotic lysis OD700, 18 h; higher = more signal, called active from +8 up or from −8 down.
Experiment [7] is described as follows: S6 kinase pathway phospho-S6 level changes – cell-based, A549, cytoblot, luminescence, serum-stimulated, primary screen (AID 1158).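 Also: serum-stimulated A549 lung adenocarcinoma cells; signal is phosphorylated S6 detected by cytoblot immunostaining with HRP secondary.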 The note with it: 5 h, higher = more signal.
The target of experiment [8] is NADPH oxidase 2 (Homo sapiens) (UniProt P04839). The experiment is described as follows: compounds shifting NOX2 Amplex Red fluorescence – cell-based, HEK293-NOX2, PMA-stimulated, NOX inhibitor project, primary screen (AID 1159). Also: test concentration not given here. As to conditions: 45 min, higher = more signal, called active from +8 up or from −8 down.
Experiment [9] addresses NADPH oxidase 4 (Homo sapiens) (UniProt Q9NPH5). Nature of the experiment: compounds shifting NOX4 Amplex Red fluorescence – cell-based, HEK293-NOX4, tetracycline-induced, NOX inhibitor project, primary screen (AID 1160). The note with it: HEK293-NOX4, Amplex Red H2O2 fluorescence, 45 min; higher = more signal, called active from +8 up or from −8 down.
Experiment [10] addresses NADPH oxidase 5 (Homo sapiens) (UniProt Q96PH1). The experiment is described as follows: compounds shifting NOX5 Amplex Red fluorescence – cell-based, HEK293-NOX5, NOX inhibitor project, primary screen (AID 1161). The note with it: HEK293-NOX5, ionomycin, 45 min, higher = more signal.
A short description of experiment [11]: compound effects on lung adenocarcinoma cell viability – A549, calcein-AM fluorescence, 48 h, basal, profiling panel (AID 1162). Also: test concentration not given here. The note with it: higher = more signal.
Experiment [12] is described as follows: compound effects on differentiated 3T3-L1 adipocyte viability – cell-based, 3T3-L1 adipocytes, calcein-AM fluorescence, 48 h, basal, profiling panel (AID 1163). Also: test concentration not given here. The note with it: 3T3-L1 adipocytes viability, higher = more signal.
Experiment [13] in a line: compound effects on hepatocellular carcinoma cell viability – HepG2, calcein-AM fluorescence, 48 h, basal, profiling panel (AID 1164). Also: test concentration not given here. As to conditions: higher = more signal.
Experiment [14] is described as follows: compound effects on multiple myeloma cell viability – MM1S, calcein-AM fluorescence, 48 h, basal, profiling panel (AID 1165).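 Also: viability of MM1S multiple myeloma cells under basal unstimulated conditions; test concentration not given here.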 The note with it: higher = more signal.
The nature of experiment [15]: calcein-AM signal in unstimulated myeloma cells – cell-based, calcein-AM fluorescence, 48 h, PK04 Diversity Set, profiling panel (AID 1166).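 Also: cells grown under basal conditions without added stimulus; test concentration not given here.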 As to conditions: RPMI8226 myeloma viability, higher = more signal.
Experiment [16] is described as follows: JC-1 mitochondrial signal, unstimulated HepG2 cells – cell-based, JC-1 fluorescence, 24 h, 100 nL compound, profiling panel (AID 1167). Also: test concentration not given here. As to conditions: HepG2 mitochondrial potential, higher = more signal.
Experiment [17] in a line: JC-1 mitochondrial signal, unstimulated adipocytes – cell-based, JC-1 fluorescence, 3T3-L1 adipocytes, 24 h, 100 nL compound, profiling panel (AID 1168). Also: test concentration not given here. As to conditions: JC-1 mitochondrial fluorescence, higher = more signal, called active from +8 up or from −8 down.
Experiment [18] can be described thus: JC-1 mitochondrial signal, unstimulated myeloma cells – cell-based, JC-1 fluorescence, RPMI8226, 24 h, 100 nL compound, profiling panel (AID 1169). Also: test concentration not given here. The note with it: JC-1 mitochondrial potential fluorescence, higher = more signal.
Experiment [19] is described as follows: JC-1 mitochondrial signal, unstimulated MM1S myeloma – cell-based, JC-1 fluorescence, 24 h, 100 nL compound, profiling panel (AID 1170). Also: test concentration not given here. The note with it: MM1S mitochondrial potential, higher = more signal.
Experiment [20] can be described thus: resazurin metabolic signal in A549 cells – cell-based, resazurin fluorescence, 24 h, PK04 Diversity Set, profiling panel (AID 1171). Also: test concentration not given here. As to conditions: A549 viability, higher = more signal, called active from +8 up or from −8 down.

SMILES strings stand for the structures. Active and inactive are the calls of the source.

Sequence of NADPH oxidase 5 (Homo sapiens) (Q96PH1 whole entry, looked up): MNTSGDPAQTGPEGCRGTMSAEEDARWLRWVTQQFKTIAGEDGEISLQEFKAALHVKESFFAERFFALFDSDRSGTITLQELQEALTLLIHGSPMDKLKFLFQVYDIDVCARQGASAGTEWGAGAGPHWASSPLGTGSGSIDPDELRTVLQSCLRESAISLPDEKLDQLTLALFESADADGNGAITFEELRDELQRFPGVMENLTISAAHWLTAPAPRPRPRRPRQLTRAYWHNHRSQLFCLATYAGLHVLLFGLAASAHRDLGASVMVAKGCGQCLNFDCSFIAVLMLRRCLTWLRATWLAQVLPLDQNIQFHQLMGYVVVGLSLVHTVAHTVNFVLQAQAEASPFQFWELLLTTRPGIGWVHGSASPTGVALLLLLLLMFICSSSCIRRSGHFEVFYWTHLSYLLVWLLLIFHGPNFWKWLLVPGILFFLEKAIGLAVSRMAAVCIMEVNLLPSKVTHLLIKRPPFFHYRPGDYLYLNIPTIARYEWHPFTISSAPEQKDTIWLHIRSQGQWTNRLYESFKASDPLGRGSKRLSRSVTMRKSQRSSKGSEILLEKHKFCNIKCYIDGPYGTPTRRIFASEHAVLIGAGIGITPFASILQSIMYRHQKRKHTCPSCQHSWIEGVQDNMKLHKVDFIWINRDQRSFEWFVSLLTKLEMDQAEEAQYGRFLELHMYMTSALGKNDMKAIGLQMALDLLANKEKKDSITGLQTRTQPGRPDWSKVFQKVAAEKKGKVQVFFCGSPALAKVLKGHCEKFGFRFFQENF
Sequence of NADPH oxidase 4 (Homo sapiens) (Q9NPH5 whole entry, looked up): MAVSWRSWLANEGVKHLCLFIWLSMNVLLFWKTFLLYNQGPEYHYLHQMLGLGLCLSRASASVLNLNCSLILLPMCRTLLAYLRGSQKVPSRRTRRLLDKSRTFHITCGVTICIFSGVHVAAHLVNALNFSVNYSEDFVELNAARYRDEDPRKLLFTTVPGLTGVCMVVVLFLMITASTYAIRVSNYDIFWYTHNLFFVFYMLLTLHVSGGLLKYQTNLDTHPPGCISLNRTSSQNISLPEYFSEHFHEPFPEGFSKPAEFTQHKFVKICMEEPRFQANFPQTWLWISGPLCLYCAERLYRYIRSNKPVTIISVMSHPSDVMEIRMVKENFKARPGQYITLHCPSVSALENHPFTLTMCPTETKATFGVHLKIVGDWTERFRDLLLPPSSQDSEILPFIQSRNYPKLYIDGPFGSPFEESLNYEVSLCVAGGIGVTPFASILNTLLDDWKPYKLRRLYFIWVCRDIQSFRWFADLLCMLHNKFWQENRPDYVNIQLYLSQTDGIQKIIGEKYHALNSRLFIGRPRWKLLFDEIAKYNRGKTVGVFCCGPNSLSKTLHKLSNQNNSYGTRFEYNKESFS
Sequence of NADPH oxidase 2 (Homo sapiens) (P04839 whole entry, looked up): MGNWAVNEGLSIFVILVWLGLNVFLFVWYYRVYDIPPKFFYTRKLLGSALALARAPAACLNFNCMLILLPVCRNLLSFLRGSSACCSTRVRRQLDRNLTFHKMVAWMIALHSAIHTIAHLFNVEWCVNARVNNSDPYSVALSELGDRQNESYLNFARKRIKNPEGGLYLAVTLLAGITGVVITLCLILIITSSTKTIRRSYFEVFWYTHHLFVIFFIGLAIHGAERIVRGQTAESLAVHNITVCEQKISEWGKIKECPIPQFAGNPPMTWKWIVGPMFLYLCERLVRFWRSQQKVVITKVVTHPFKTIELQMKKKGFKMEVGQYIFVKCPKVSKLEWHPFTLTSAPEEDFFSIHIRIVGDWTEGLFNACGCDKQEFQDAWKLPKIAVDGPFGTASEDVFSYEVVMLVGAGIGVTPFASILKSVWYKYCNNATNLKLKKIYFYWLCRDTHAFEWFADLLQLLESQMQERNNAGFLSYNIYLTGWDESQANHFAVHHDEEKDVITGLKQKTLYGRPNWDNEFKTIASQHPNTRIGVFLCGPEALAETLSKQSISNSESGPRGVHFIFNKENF

On to `NCCCCCCNC(=O)[C@@H]1C[C@@H]2C(=O)N3CCC[C@H]3C(=O)N2[C@@H]1c1cccc(OCCO)c1`, for which the z-score is 1.82 (inactive) in experiment [1]; 4.29 (inactive) in [3]; -0.643 (inactive) in [4]; 1.53 (inactive) in experiment [5]; -1.8 (inactive) in experiment [6]; -0.0015 in experiment [7]. For the same compound, the z-score in experiment [8] was 1.62 (inactive); in experiment [9] it was 1.42 (inactive); in experiment [10], 0.99; in [11] it was 0.108; in experiment [12], 1.18; in experiment [13] it was -0.12. In addition, the z-score in experiment [14] was 0.597; in experiment [15], 0.313; in experiment [16] it was 0.127; in experiment [17], 0.391 (inactive); in [18], -0.675; in experiment [19], 0.468. Further, the z-score in [20] was 0.999 (inactive). In addition, the composite z-score in [2] was found to be 0.012.

For the compound `CCCC[C@H]1C[C@@H]1[C@@H]1N(C(C)=O)[C@H](c2cccc(OC)c2)CC12CC2`, the z-score was -1.17 (inactive) in [1]; 3.6 (inactive) in experiment [3]; 0.984 (inactive) in experiment [4]; 1.1 (inactive) in experiment [5]; 0.692 (inactive) in [6]; -0.168 in experiment [7]. For the same compound, the z-score was -0.927 (inactive) in experiment [8]; 0.998 (inactive) in experiment [9]; -2.9 in experiment [10]; -1.54 in [11]; -0.134 in experiment [12]; -0.793 in experiment [13]. Further, the z-score in [14] was -0.762; in experiment [15] it was -0.778; in [16] it was -1.07; in [17], 0.546 (inactive); in experiment [18], -0.172; in [19], -0.643. Also, the z-score in experiment [20] was 2.94 (inactive). The compound also yielded a composite z-score in experiment [2] of 0.416.

Turning to `COc1ccc(C(O)C2C=CC3C(=O)N(c4ccccc4)C(=O)C3N2Nc2ccc([N+](=O)[O-])cc2)c2ccccc12` (stereo not given), the z-score in [1] is -1.31 (inactive); in [3], 9.23 (active); in [4] it was 2.13 (inactive); in experiment [5], 0.722 (inactive); in [6] it was 1.12 (inactive); in [7], -0.446. The z-score in [8] is -0.273 (inactive); in [9], -0.96 (inactive); in experiment [10], -1.55; in [11] it was -0.826; in experiment [12], -1.07; in experiment [13], -0.39. The z-score in [14] was -0.517; in experiment [15] it was -0.54; in experiment [16], -2.27; in experiment [17] it was -1.08 (inactive); in [18], -0.344; in experiment [19] it was -1.32. Further, the z-score in [20] was 0.604 (inactive). Besides, in [2], the composite z-score was determined as 0.364.

Regarding `CCOC(=O)C[C@H]1[C@H](OC(=O)Cc2ccc3c(c2)OCO3)[C@@H](NC(=O)Cc2ccc(OC)cc2)c2cc(OCCCO)ccc2N1C(=O)Cc1ccc(OC)cc1`, the z-score is 1.91 (inactive) in [1]; 10.7 (active) in [3]; 0.647 (inactive) in experiment [4]; -1.02 (inactive) in [5]; -0.395 (inactive) in experiment [6]; 1.68 in experiment [7]. The z-score in [8] is -0.988 (inactive); in experiment [9] it was 0.754 (inactive); in experiment [10], 0.404; in [11] it was 2.07; in [12], 1.17; in [13], 1.57. Moreover, the z-score in experiment [14] was 0.405; in experiment [15], -0.658; in [16], 1.34; in experiment [17], 0.376 (inactive); in experiment [18] it was 0.229; in [19], -0.88. In experiment [20], the z-score was -0.379 (inactive). Further, in experiment [2], the composite z-score was -0.15.

With `C=CCOC(=O)[C@H]1[C@@H]2C(=O)O[C@@H](c3ccccc3)[C@@H](c3ccccc3)N2[C@@H](c2ccc(OCCOC(=O)[C@@H]3C[C@@H]4C(=O)N[C@@H](CCCCNC(C)=O)C(=O)N4[C@@H]3c3cccc(OCCO)c3)cc2)[C@]12C(=O)Nc1ccccc12`, the z-score in experiment [1] is -0.637 (inactive); in [3] it was 3.6 (inactive); in experiment [4] it was 1.34 (inactive); in experiment [5] it was 2.28 (inactive); in experiment [6] it was 0.621 (inactive); in [7] it was -0.52. For the same compound, the z-score in experiment [8] is 1.83 (inactive); in experiment [9], 1.4 (inactive); in [10], 0.618; in experiment [11], -0.389; in [12] it was 0.585; in [13], -0.567. For the same compound, the z-score in experiment [14] was -0.0545; in experiment [15], 0.879; in experiment [16], 1.24; in experiment [17], 2.61 (inactive); in experiment [18], -0.615; in [19], -0.966. In addition, the z-score in experiment [20] was -0.165 (inactive). In addition, the composite z-score in experiment [2] was 0.082.

Source of the values: PubChem BioAssay.
